Activity calls are given as the source filed them. The calls were made as follows: active = hit-call score of the fitted dose curve at least 0.9, where 1 is the maximum; inactive = score below 0.9.
Target: Bile acid receptor (Homo sapiens) (UniProt Q96RI1)
Assay: ATG_IR1_CIS: Attagene CIS-FACTORIAL HepG2 Assay for human Nuclear Receptor Subfamily 1 Group H Member 4 (NR1H4), IR1 submotif (AID 2282946)
Settings: IR1 reporter transcription, actives raise or lower the signal
How it was run: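 HepG2 cells transiently transfected with multiplexed cis-element reporter units read endogenous transcription factor activity. After 24 h compound exposure, reporter mRNA was quantified by RT-PCR, fluorescent labelling, HpaI digestion and capillary electrophoresis; bidirectional fitting versus DMSO baseline.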

Bile acid receptor (Homo sapiens), sequence (Q96RI1 whole entry, looked up): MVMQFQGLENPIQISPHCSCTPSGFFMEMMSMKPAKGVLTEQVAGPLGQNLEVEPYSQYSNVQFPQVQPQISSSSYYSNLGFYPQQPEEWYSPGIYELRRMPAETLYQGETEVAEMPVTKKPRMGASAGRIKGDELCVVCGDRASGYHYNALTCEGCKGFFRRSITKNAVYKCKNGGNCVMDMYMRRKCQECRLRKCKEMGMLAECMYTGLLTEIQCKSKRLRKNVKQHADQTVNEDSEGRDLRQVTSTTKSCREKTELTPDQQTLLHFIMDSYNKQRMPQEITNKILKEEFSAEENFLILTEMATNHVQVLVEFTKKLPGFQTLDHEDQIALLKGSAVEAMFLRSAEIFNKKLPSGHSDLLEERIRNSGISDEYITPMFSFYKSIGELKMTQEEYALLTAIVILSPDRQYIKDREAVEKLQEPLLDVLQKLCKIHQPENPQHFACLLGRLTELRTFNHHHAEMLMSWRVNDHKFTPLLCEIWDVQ

outcome, inactive:
Nc1cccc(N)c1
COc1cccc(-c2ccc(/C=C\CN3CCCCCC3)cc2Cl)c1
CCOCCOCCOCCO
Cn1c(=O)cc(Oc2ccc(F)cc2F)c2cnc(NCC(C)(C)O)nc21
CC(C)=CCC/C(C)=C\CO
C1N2CN3CN1CN(C2)C3

AC50, active:
CNS(=O)(=O)c1cc(C(=O)N2CCC(CCN3C4CCC3CC(n3c(C)nc5ccccc53)C4)(c3cccc(F)c3)CC2)c(Cl)cc1F (stereo unspecified) 3.85 µM

Tested on: not listed separately
Assay: ATG_GRE_CIS: Attagene CIS-FACTORIAL HepG2 Assay for human Glucocorticoid Response Elements (GRE) (AID 2282947)
Settings: HepG2 GRE cis-reporter, Attagene multiplex mRNA; actives raise or lower the signal
How it was run: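 Reporter transcripts read by RT-PCR with capillary electrophoresis fluorescence after a 24 h chemical exposure of HepG2 cells transiently transfected with multiple cis-element reporter units. Gain or loss fitted against DMSO.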

outcome, inactive:
CC(C)=CCCC(C)=CC=O
C=CC(=C)CCC=C(C)C
O=C1CCC(N2C(=O)c3ccccc3C2=O)C(=O)N1 (stereo unspecified)
Cn1c(=O)c2c(ncn2C)n(C)c1=O
Nc1nc2ncc(CNc3ccc(C(=O)N[C@@H](CCC(=O)O)C(=O)O)cc3)nc2c(=O)[nH]1
CC(=O)OCCC(C)C
CCCC(=O)OCC
COc1cccc(-c2ccc(/C=C\CN3CCCCCC3)cc2Cl)c1
O=C(OC[C@H]1O[C@@H](OC(=O)c2cc(O)c(O)c(OC(=O)c3cc(O)c(O)c(O)c3)c2)[C@H](OC(=O)c2cc(O)c(O)c(OC(=O)c3cc(O)c(O)c(O)c3)c2)[C@@H](OC(=O)c2cc(O)c(O)c(OC(=O)c3cc(O)c(O)c(O)c3)c2)[C@@H]1OC(=O)c1cc(O)c(O)c(OC(=O)c2cc(O)c(O)c(O)c2)c1)c1cc(O)c(O)c(OC(=O)c2cc(O)c(O)c(O)c2)c1
Cn1c(=O)cc(Oc2ccc(F)cc2F)c2cnc(NCC(C)(C)O)nc21
CC(C)CC(C)(O)C#CC(C)(O)CC(C)C (stereo unspecified)
CC(C)=CCC/C(C)=C\CO
Cc1ccc(S(=O)(=O)O)cc1C
CC(=O)c1ccc2c(c1)[C@H](NC(=O)c1ccc(F)cc1)[C@@H](O)C(C)(C)O2
C=CCCCCCCCCC(=O)O
O=C(O)c1cccc(Oc2ccccc2)c1
CC1=CC(=O)CC(C)(C)C1
On1ccccc1=S
CCn1nc(Cc2ccccc2)cc1C1CCN(C[C@H]2C[C@H](N(C)[C@@H](C(=O)O)C(C)C)C[C@@H]2c2cccc(F)c2)CC1

AC50, active:
O=P(OC(CCl)CCl)(OC(CCl)CCl)OC(CCl)CCl 153 µM

Tested on: not listed separately
Assay: ATG_ISRE_CIS: Attagene CIS-FACTORIAL HepG2 Assay for human Interferon Regulatory Factor 1 (IRF1) binding to an Interferon-Stimulated Response Element (ISRE) (AID 2282948)
Settings: HepG2 ISRE cis-reporter (Attagene), mRNA transcription readout; actives raise or lower the signal
How it was run: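 Uses HepG2 liver cells transfected with cis-regulated reporters and measures mRNA 24 h post-dosing through RT-PCR, primer-extension labelling and capillary electrophoresis, with DMSO as negative control.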

outcome, inactive:
O=C(O)CC(O)C(=O)O (stereo unspecified)
CC(C)=CCCC(C)=CC=O
C=CC(=C)CCC=C(C)C
CC[C@H]1OC(=O)[C@H](C)[C@@H](O[C@H]2C[C@@](C)(OC)[C@@H](O)[C@H](C)O2)[C@H](C)[C@@H](O[C@@H]2O[C@H](C)C[C@H](N(C)C)[C@H]2O)[C@](C)(O)C[C@@H](C)C(=O)[C@H](C)[C@@H](O)[C@]1(C)O
O=C1CCC(N2C(=O)c3ccccc3C2=O)C(=O)N1 (stereo unspecified)
C[C@](N)(Cc1ccc(O)c(O)c1)C(=O)O
Nc1cccc(N)c1
Cn1c(=O)c2c(ncn2C)n(C)c1=O
Nc1nc2ncc(CNc3ccc(C(=O)N[C@@H](CCC(=O)O)C(=O)O)cc3)nc2c(=O)[nH]1
CC(=O)OCCC(C)C
CCCC(=O)OCC
COc1cccc(-c2ccc(/C=C\CN3CCCCCC3)cc2Cl)c1
O=C(OC[C@H]1O[C@@H](OC(=O)c2cc(O)c(O)c(OC(=O)c3cc(O)c(O)c(O)c3)c2)[C@H](OC(=O)c2cc(O)c(O)c(OC(=O)c3cc(O)c(O)c(O)c3)c2)[C@@H](OC(=O)c2cc(O)c(O)c(OC(=O)c3cc(O)c(O)c(O)c3)c2)[C@@H]1OC(=O)c1cc(O)c(O)c(OC(=O)c2cc(O)c(O)c(O)c2)c1)c1cc(O)c(O)c(OC(=O)c2cc(O)c(O)c(O)c2)c1
CCOCCOCCOCCO
O=C(O)c1cccc(N(Cc2cccnc2)c2ccc(OC(F)F)c(OC(F)F)c2)c1
Cn1c(=O)cc(Oc2ccc(F)cc2F)c2cnc(NCC(C)(C)O)nc21
CC(C)CC(C)(O)C#CC(C)(O)CC(C)C (stereo unspecified)
CC(C)=CCC/C(C)=C\CO
Cc1ccc(S(=O)(=O)O)cc1C
CC(=O)c1ccc2c(c1)[C@H](NC(=O)c1ccc(F)cc1)[C@@H](O)C(C)(C)O2
C=CCCCCCCCCC(=O)O
O=C(O)c1cccc(Oc2ccccc2)c1
C1N2CN3CN1CN(C2)C3
CC1=CC(=O)CC(C)(C)C1
O=C(O)CCN(C1(C(=O)NO)CCCC1)S(=O)(=O)c1ccc(Oc2ccc(F)cc2)cc1
On1ccccc1=S

AC50, active:
O=P(OC(CCl)CCl)(OC(CCl)CCl)OC(CCl)CCl 23.2 µM
CNS(=O)(=O)c1cc(C(=O)N2CCC(CCN3C4CCC3CC(n3c(C)nc5ccccc53)C4)(c3cccc(F)c3)CC2)c(Cl)cc1F (stereo unspecified) 8.05 µM
CCn1nc(Cc2ccccc2)cc1C1CCN(C[C@H]2C[C@H](N(C)[C@@H](C(=O)O)C(C)C)C[C@@H]2c2cccc(F)c2)CC1 100 µM
